According to PubChem BioAssay:

molecular target: Focal adhesion kinase 1 (Homo sapiens) (UniProt Q05397); experiment: PTK2 protein binding on printed compound slides – biochemical, small-molecule microarray, 635/667 nm fluorescence, BSA, DTT, primary screen (AID 1130); conditions: 635 nm fluorescence, higher = more signal;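 also: composite of spot emission at 667 nm and signal to noise over triplicate slides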
Sequence (Q05397 whole entry, looked up): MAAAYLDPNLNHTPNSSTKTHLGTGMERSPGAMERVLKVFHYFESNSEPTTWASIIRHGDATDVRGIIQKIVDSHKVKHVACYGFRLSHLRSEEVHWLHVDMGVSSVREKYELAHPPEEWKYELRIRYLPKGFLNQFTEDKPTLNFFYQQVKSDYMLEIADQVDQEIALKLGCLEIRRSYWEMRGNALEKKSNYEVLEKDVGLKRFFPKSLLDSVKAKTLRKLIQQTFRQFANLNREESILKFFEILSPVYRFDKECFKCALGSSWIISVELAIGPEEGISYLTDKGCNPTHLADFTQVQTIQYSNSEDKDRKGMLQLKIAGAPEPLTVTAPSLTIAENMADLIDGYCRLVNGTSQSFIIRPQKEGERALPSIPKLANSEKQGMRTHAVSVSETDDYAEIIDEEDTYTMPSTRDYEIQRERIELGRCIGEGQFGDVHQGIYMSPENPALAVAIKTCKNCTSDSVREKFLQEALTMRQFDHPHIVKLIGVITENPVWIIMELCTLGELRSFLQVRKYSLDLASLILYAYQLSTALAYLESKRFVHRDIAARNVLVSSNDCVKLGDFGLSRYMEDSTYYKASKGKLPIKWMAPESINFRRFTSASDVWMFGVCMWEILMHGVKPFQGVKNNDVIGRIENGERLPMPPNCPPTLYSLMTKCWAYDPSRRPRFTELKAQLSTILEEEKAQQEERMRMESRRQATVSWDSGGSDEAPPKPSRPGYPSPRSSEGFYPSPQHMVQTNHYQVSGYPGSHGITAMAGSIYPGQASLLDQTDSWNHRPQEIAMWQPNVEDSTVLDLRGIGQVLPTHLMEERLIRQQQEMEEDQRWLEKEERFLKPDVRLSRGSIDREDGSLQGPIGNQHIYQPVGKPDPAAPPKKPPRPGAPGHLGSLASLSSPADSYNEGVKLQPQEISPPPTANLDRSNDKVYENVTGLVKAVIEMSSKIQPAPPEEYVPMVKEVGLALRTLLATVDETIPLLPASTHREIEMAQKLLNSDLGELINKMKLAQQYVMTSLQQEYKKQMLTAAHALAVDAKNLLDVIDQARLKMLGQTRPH

Compound | composite z-score
C=C(COC)/C(=C/C[C@H](OC(C)=O)c1ccc(CO)o1)c1cc(C(=O)OC)ccc1OC | 0.0348
O=C(NCCN1CCOCC1)C1N=C(c2ccc(OCCCO)cc2)N(c2ccccc2)O1 (stereo not given) | 0.124
COCCOC(=O)N1C(=O)[C@@]2(c3cc(C#CCCO)ccc31)[C@H](C(=O)N1CCCCCCC1)[C@H]1C(=O)O[C@H](c3ccccc3)[C@H](c3ccccc3)N1[C@@H]2c1ccc(OCCO)cc1 | 0.959
COc1cc(Br)cc(C(O)C2C=CC3C(=O)N(C)C(=O)C3N2N2CCCCC2)c1OC (stereo not given) | 0.446
C=C(C)[C@@H]1CC=C(C(O)C2C=CC3C(=O)N(C)C(=O)C3N2Nc2ccccc2)CC1 (stereo not given in full) | 0.427
O=C(N1CCCCC1)[C@]1(Cc2ccccc2)N=C(c2ccc(OCCCO)cc2)O[C@@H]1c1ccccc1 | 0.534
CC(C)c1ccc(NN2C(C(O)c3ccc(B(O)O)cc3)C=CC3C(=O)N(c4ccccc4)C(=O)C32)cc1 (stereo not given) | 0.581
C=CCNC(=O)[C@@H]1[C@H]2C(=O)O[C@H](c3ccccc3)[C@H](c3ccccc3)N2[C@H](c2ccccc2OCCO)[C@@]12C(=O)N(C(=O)OCCOC)c1ccccc12 | -0.0723
CC(C)C(O)C1C=CC2C(=O)N(c3ccccc3)C(=O)C2N1Nc1ccc([N+](=O)[O-])cc1 (stereo not given) | 0.774
COC(=O)[C@@]1(Cc2ccc(OC)cc2)[C@@H]2C(=CC(=O)[C@H]2CC(=O)C(=O)N2CCCC2)CN1C(=O)c1ccccc1 | 0.528
COC(=O)[C@@]1(Cc2ccc(OC)cc2)[C@H]2c3cc(C(=O)N(C)C)n(Cc4ccc(S(C)(=O)=O)cc4)c3C[C@H]2CN1C(=O)c1ccccc1 | 1.07
COCCOC(=O)N1C(=O)[C@@]2(c3cc(C#CC4(O)CCCCCC4)ccc31)[C@H](c1ccc(OCCO)cc1)N1[C@H](c3ccccc3)[C@H](c3ccccc3)OC(=O)[C@H]1[C@@H]2C(=O)N1CCN(c2ncccn2)CC1 | 0.333
COc1ccc(C#Cc2ccc3c(c2)[C@]2(C(=O)N3)[C@H](C(=O)Nc3nc4ccccc4s3)[C@H]3C(=O)O[C@H](c4ccccc4)[C@H](c4ccccc4)N3[C@@H]2c2ccc(O)cc2)cc1 | 0.289
OCCCC1=CC(c2cccs2)N(Cc2cc3c(cc2Br)OCO3)CC1 (stereo not given) | 0.585
CCN(CC)c1ccc(N2CC=CC34O[C@@H]5C=CCCOC(=O)C5[C@H]3C(=O)N(CCCCCCO)[C@@H]4C2=O)cc1 (stereo not given in full) | 0.899
CCCCCN1CC=CC23O[C@@H]4/C=C\CCC(C)OC(=O)C4[C@H]2C(=O)N(C(C)CO)[C@@H]3C1=O (stereo not given in full) | -0.521
CC(C)OC(=O)C=C1C[C@@H](c2ccccn2)O[C@@H](c2ccccn2)O1 | -0.19
C=CCOC(=O)[C@H]1[C@@H]2C(=O)O[C@@H](c3ccccc3)[C@@H](c3ccccc3)N2[C@@H](c2ccc(OCCOC(=O)[C@@H]3C[C@@H]4C(=O)N[C@@H](CCCCNC(C)=O)C(=O)N4[C@@H]3c3ccc(O)cc3)cc2)[C@]12C(=O)Nc1ccccc12 | 1.14

Compound | composite z-score
Cc1nc2cc(Br)ccc2c(=O)o1 | 0.201
C=CCOC(=O)[C@H]1[C@@H]2C(=O)O[C@@H](c3ccccc3)[C@@H](c3ccccc3)N2[C@@H](c2ccc(OCCOC(=O)[C@H]3C[C@H]4C(=O)N[C@@H](CCCCNC(C)=O)C(=O)N4[C@H]3c3ccc(O)cc3)cc2)[C@]12C(=O)Nc1ccc(I)cc12 | 0.169
C=C[C@@H](COC(=O)OC(C)(C)C)N(Cc1ccc(OC)cc1)S(=O)(=O)c1ccc(Br)cc1 | 0.43
COc1ccc([Si](C)(C)[C@H]2[C@H](CCO)O[C@@]3(C(=O)N(Cc4ccc(N(C=O)c5ccccc5)cc4)c4ccccc43)[C@@H]2C)cc1 | 0.114
COCCOC(=O)N1C(=O)[C@@]2(c3cc(C#Cc4ccc(OC)cc4)ccc31)[C@H](c1ccc(OCCO)cc1)N1[C@H](c3ccccc3)[C@H](c3ccccc3)OC(=O)[C@H]1[C@@H]2C(=O)N1CCN(c2ncccn2)CC1 | 0.424
COc1ccc(C#Cc2ccc3c(c2)[C@]2(C(=O)N3)[C@H](c3ccccc3OCCO)N3[C@H](c4ccccc4)[C@H](c4ccccc4)OC(=O)[C@H]3[C@@H]2C(=O)Nc2nc3ccccc3s2)cc1 | 0.717
CCCC[C@@H]1C[C@H]1[C@@H](NC(=O)C(C)(C)C)c1ccc(C(F)(F)F)cc1 | 0.702
COC(=O)C(CC#Cc1ccc2c(c1)[C@]1(C(=O)N2)[C@H](c2ccc(OCCO)cc2)N2[C@H](c3ccccc3)[C@H](c3ccccc3)OC(=O)[C@H]2[C@@H]1C(=O)Nc1nc2ccccc2s1)C(=O)OC | 0.633
COc1ccc(CCNC(=O)[C@@]2(Sc3ccc(C)cc3)CC(=O)N(C(C)C)[C@@H]2c2ccc(CO)cc2I)cc1 | 0.0367
COC(=O)[C@@]1(Cc2ccc(F)cc2)[C@H]2c3cc(C(=O)N4CCCC4)n(Cc4ccc(S(C)(=O)=O)cc4)c3C[C@H]2CN1C(=O)c1ccccc1 | 0.566
O=C1c2ccccc2[C@](Cc2ccccc2I)(C(=O)NCCN2CCOCC2)[C@H](c2ccc(CO)cc2)N1C1CCCCC1 | 0.991
COC(=O)[C@@]1(CCS(=O)(=O)c2ccccc2)N=C(c2ccc(OCCCO)cc2)O[C@H]1c1ccccc1CN=[N+]=[N-] | 1.46
COCCOC(=O)N1C(=O)[C@@]2(c3cc(C#CCNC(N)=O)ccc31)[C@H](C(=O)Nc1nc3ccccc3s1)[C@H]1C(=O)O[C@H](c3ccccc3)[C@H](c3ccccc3)N1[C@@H]2c1ccc(OCCO)cc1 | 0.346
CC(C)NC(=O)[C@@H]1c2ccccc2C(=O)N(C2Cc3ccccc3C2)[C@H]1c1ccc(CO)cc1 | 0.0815
CC(C)=CCCC(C)=CC(O)C1C=CC2C(=O)N(C)C(=O)C2N1Nc1ccccc1 (stereo not given) | 0.832
[N-]=[N+]=NCc1ccccc1C[C@]1(C(=O)N2CCCCC2)N=C(c2ccc(OCCCO)cc2)O[C@H]1c1ccccc1N=[N+]=[N-] | 1.71
CCOC(=O)C[C@H]1[C@H](OC(=O)c2ccc(C(=O)c3ccccc3)cc2)[C@@H](NC(=O)CC(C)C)c2cc(OCCCO)ccc2N1C(=O)c1ccc2ccccc2n1 | 0.0174
